Source: PubChem
In the library only some 1.4% were active in any assay of this set; here they are far more common.
EPAC2 antagonist – antagonists of human EPAC2; AID 720708; hit rate 0.18% among 360,000; EPAC2 GEF exchange of Rap1B-BODIPY-GDP, fluorescence; Potency, µM (doses to about 114 µM), actives largely listed as inhibitors; Q8WZA2; also: nearly all actives have a fitted effect of over 45% in size
BRCA1 expr act – BRCA1 expression activation. MCF7-BRCA1-FFLuc reporter, luminescence, 48 h; response scale: scaled: vehicle 0%, 10 µM genistein 100%. Potency, µM (series often up to 46.1 µM), actives largely listed as activators. hit rate 1.1% among 380,000; also: nearly all actives have a fitted effect of over 80% in size
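Cells: MCF7-BRCA1-FFLuc, 2000/well. Exposure: 48 h, 37 °C, 5% CO2. Read: luminescence, 15 min post-substrate. Controls: genistein 10 microM (maximal activation), DMSO (neutral).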
USP1-UAF1 inh – inhibitors of human USP1/UAF1 deubiquitinase; O94782; recombinant USP1/UAF1, Ub-Rhodamine cleavage fluorescence; Potency, µM (titrated, usually from 57.1 µM), most hits filed as inhibitors; hit rate 0.23% among 390,000; AID 743255; also: nearly all actives have a fitted effect of over 60% in size
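USP1/UAF1 complex at 1 nM was preincubated with compound for 15 min at room temperature, then Ub-Rho substrate (150nM final) was added. Fluorescence (480/540 nm) was read kinetically, 6 reads every 60 seconds.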
EPAC2 ag – activates human EPAC2 exchange factor. Potency, µM (titrated, usually from 154 µM), usual class: activators. EPAC2 activation, biochemical qHTS; response scale: 100% = 6.5 mM cAMP response. hit rate 0.079% among 360,000. Q8WZA2; also: nearly all actives have a fitted effect of over 50% in size
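In this primary screen, activation is scored as increased exchange of BODIPY-GDP from Rap1B by 100 nM EPAC2, with 50 uM GDP as competitor. Signal is normalized to the 6.5 mM cAMP agonist control.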
EPAC1 agonist – EPAC1 (human) agonism. Potency, µM (titrated, usually from 154 µM), hits mostly activators. EPAC1 agonist qHTS, biochemical assay; response scale: 100% = response to 6.5 mM cAMP. AID 720707. hit rate 0.073% among 360,000; also: nearly all actives have a fitted effect of over 60% in size
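Multi-concentration qHTS readout: loss of Rap1B-bound BODIPY-GDP fluorescence driven by 100 nM EPAC1 with excess GDP (50 uM), monitored kinetically at room temperature; agonist response expressed relative to 6.5 mM cAMP.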
EPAC1 antag – blocks human EPAC1 exchange factor; Potency, µM (doses to about 115 µM), actives largely listed as inhibitors; EPAC1 GEF assay, Rap1b-BODIPY-GDP exchange fluorescence; O95398; hit rate 0.14% among 360,000; also: nearly all actives have a fitted effect of over 50% in size
Each line names hits and unclear results; the compound was inactive in the other large screens. Calls follow the shape of the dose curve; as a rule, active = well fitted curve in the direction sought with a large enough effect; inconclusive = small, poorly fitted or top-dose-only effect, or another doubt; inactive = no such curve, though single readings can be large; an effect the other way counts as inactive or inconclusive.

O=C1NCCN(Cc2ccc(F)cc2)C1=O	none (no result: EPAC2 antagonist, EPAC2 ag, EPAC1 agonist, EPAC1 antag)
CC(=O)Nc1ccc(C(=O)COC(=O)c2cccs2)c(F)c1	EPAC2 antagonist inconclusive, BRCA1 expr act 14.1µM
COc1ccc(N(C(=O)c2snc(C(N)=O)c2N)C(C(=O)NC2CCCC2)c2cccs2)cc1OC (stereo not given)	USP1-UAF1 inh inconclusive, EPAC1 antag 50µM
O=C(O)Cc1ccc2sc(-c3ccccc3)nc2c1	none
CCOc1cccc(C(=O)Nc2ccc(S(=O)(=O)Nc3cc(C)on3)cc2)c1	none
Cc1scc(C(=O)N/N=C/c2ccc(Cl)s2)c1C	BRCA1 expr act 7.1µM
Cc1cc(C(=O)NCc2cccs2)c(C)o1	none
O=c1c(Br)c(N2CCOCC2)cnn1-c1ccccc1	BRCA1 expr act 13µM
O=C(Nc1cccc(O)c1)c1cc(-c2ccco2)on1	none
O=C(Nc1ccccc1C(=O)O)/C(=C/c1ccc(Cl)cc1Cl)NC(=O)c1ccco1	none
CCCCCCCCN(CCCCCCCC)c1ccc(/C=C/c2ccnc3ccccc23)cc1	none (no result: EPAC2 antagonist, USP1-UAF1 inh, EPAC2 ag, EPAC1 agonist, EPAC1 antag)
CCn1cnc2cc(NC(=O)c3ccc(C)cc3)ccc21	BRCA1 expr act 4.5µM
CCOC(=O)c1oc2ccc(S(=O)(=O)n3nc(-c4cc(OC)cc(OC)c4)cc3N)cc2c1C	none (no result: EPAC2 antagonist, EPAC2 ag, EPAC1 agonist, EPAC1 antag)
COc1ccc(Oc2nccc(-c3ccc(F)cc3)c2C#N)cc1	none
O=C(NC1=NCCS1)c1ccc(-c2ccc(Cl)cc2)o1	BRCA1 expr act 2.8µM
CSc1ccc(/C=C/C(=O)N2CCCN(C)CC2)cc1	BRCA1 expr act 8.91µM
COc1ccc(S(=O)(=O)/N=C2\C=C(Nc3ccc(O)cc3)C(=O)c3ccccc32)cc1	USP1-UAF1 inh 7.1µM, EPAC1 antag inconclusive
Cc1ccc(NCc2nnc(SCC(=O)NNC(=O)Cc3ccccc3)n2C)cc1	none
O=C(NOCc1ccccc1)c1ccc(Cl)cc1Cl	none
CC(=O)Nc1c(S(=O)(=O)c2ccccc2)c2nc3ccccc3nc2n1Cc1ccccc1	none
COc1ccc(NC(=O)C=C(C)C)cc1Cl	BRCA1 expr act inconclusive
Cn1c(COc2ccccc2Br)nc2ccccc21	BRCA1 expr act 6.3µM
CC(=O)NC(c1ccc(C(C)C)cc1)c1c(O)ccc2ccccc12 (stereo not given)	EPAC2 antagonist inconclusive
CC(=O)c1cccc(NC(=O)c2cc(-c3ccc(F)cc3)on2)c1	none
C(=C\c1nc(-c2cccnc2)no1)/c1ccccc1	BRCA1 expr act 2.8µM
CCC(=O)c1ccc(OCC(O)Cn2nnc3ccccc32)cc1 (stereo not given)	BRCA1 expr act 10µM, EPAC1 antag inconclusive
CC(C)(C)C(=O)N1CCN(S(=O)(=O)c2ccc3c(c2)OCCCO3)CC1	none
CC(C)(C)c1ccc(-c2nc(C#N)c(NCc3ccncc3)o2)cc1	BRCA1 expr act 11µM
CC(C)NC(=O)c1ccc(CN2CCc3ccccc3C2)cc1	none
Cc1ccccc1NC1=C/C(=N\S(=O)(=O)c2cccs2)c2ccccc2C1=O	USP1-UAF1 inh 2.2µM
COc1ccc(CNc2cccnc2Cl)cc1	BRCA1 expr act 10µM (no result: USP1-UAF1 inh)
C(=C\c1ccnc2ccccc12)/c1cccnc1	none (no result: EPAC2 antagonist, USP1-UAF1 inh, EPAC2 ag, EPAC1 agonist, EPAC1 antag)
NC(=O)C1CCN(C(=O)C2CCC(=O)N(CC3CCCCC3)C2)CC1 (stereo not given)	none
COC(=O)c1ccc(NC(=O)CC2C(=O)N(c3ccc(Cl)cc3)C(=O)N2Cc2cccs2)cc1 (stereo not given)	none (no result: EPAC2 antagonist, BRCA1 expr act, EPAC2 ag, EPAC1 agonist, EPAC1 antag)
COc1ccccc1CN1C(=O)C(C)ON=C1c1ccccc1F (stereo not given)	none (no result: USP1-UAF1 inh)
CC(=O)Nc1ccc(NC(=O)c2ccc(COc3ccccc3)cc2)cc1	none
O=C(CSc1nnnn1-c1ccccc1)Nc1ncc(Cc2ccccc2Cl)s1	none
COC(=O)c1c(C)c2c(C)cc3ccccn3c-2c1C(=O)OC	EPAC2 antagonist 11µM
O=C(Nc1ccccc1C(=O)O)c1ccc(Br)o1	BRCA1 expr act 14µM
CCC1CCCCN1C(=O)CSc1nnc(-c2cccc(Cl)c2)o1 (stereo not given)	BRCA1 expr act 10µM
O=C1C=C(Nc2ccc(F)cc2)c2ccccc2C1=O	USP1-UAF1 inh 25µM
CCOc1ccc(/C=N/NC(=O)Nc2ccccc2)cc1	BRCA1 expr act inconclusive
Cc1ccccc1Nc1nc(N)nc(COC(=O)c2ccco2)n1	BRCA1 expr act 3.98µM, USP1-UAF1 inh inconclusive
COc1cccc(-c2csc(NNC(=O)c3cccs3)n2)c1	none
C/C(=N\NC(=O)c1cc(O)ccc1O)c1cccc(NC(=O)c2ccc(Cl)cc2)c1	EPAC1 antag 50.1µM
Cc1ccc(-c2nnc(-c3ccc4ccccc4c3)o2)cc1	BRCA1 expr act 4.5µM
CSc1nc2ccc3nc(NC(=O)c4cccs4)sc3c2s1	BRCA1 expr act 8.9µM
c1ccc2oc(-c3ccn[nH]3)cc2c1	BRCA1 expr act 4.5µM
Cc1ccccc1OCC(O)Cn1nnc2ccccc21 (stereo not given)	BRCA1 expr act 12.6µM
Cc1ccc(OCCOc2ccc(S(=O)(=O)N3CCCC3)cc2C(N)=O)cc1	none
Cc1csc2c(N3CCCCC3)ncnc12	BRCA1 expr act 11.2µM
Cn1c(=O)c2c(nc(Sc3ncnn3CC(=O)NC(C)(C)C)n2C)n(C)c1=O	none
N/C(=N\OC(=O)c1ccccc1)c1ccncc1	none
COc1cccc(NC(=O)N2CCc3ccccc3C2)c1	BRCA1 expr act 11µM
COc1ccc(N2C(=O)[C@H]3[C@@H](C2=O)C2c4ccccc4C=NN2[C@H]3C(=O)C(C)(C)C)cc1 (stereo not given in full)	none
CCOC(=O)N/N=C/c1ccccc1F	BRCA1 expr act 10µM
Cc1ccc(S(=O)(=O)C(CNC(=O)C(=O)NCCc2ccc(F)cc2)c2cccs2)cc1 (stereo not given)	none (no result: EPAC2 antagonist, BRCA1 expr act, EPAC2 ag, EPAC1 agonist, EPAC1 antag)
O=C(Nc1ccc(F)c(Cl)c1)C1Cc2c(-c3ccccc3Oc3ccccc3)ccnc2O1 (stereo not given)	none (no result: USP1-UAF1 inh)
O=C(/C=C(\O)c1ccccc1)C(=O)NNC(=O)c1ccccc1	BRCA1 expr act 13µM
Cc1ccc(NC(=O)CCc2ccccc2)cc1C	BRCA1 expr act 12.6µM, USP1-UAF1 inh inconclusive
Cc1ccc(CNC(=O)Nc2cccc(C)c2)cc1	BRCA1 expr act 8.91µM
CCC1CCCCN1CCCNC(=O)Cn1c(=O)c2cccn2c2cccnc21 (stereo not given)	none
